The values that follow come from PubChem BioAssay (Tox21).

“And” between values parts separate entries of the source, which are not always exact repeats. Identical values can stand only once. Inconclusive results are not listed. Some structures have more than one record in an assay (separate samples or runs), and their calls can disagree. The source made the active and inactive calls. Unless noted, calls follow the shape of the full dose curve.

Test [1] in a line: Nuclear factor erythroid 2-related factor 2/antioxidant responsive element (Nrf2/ARE) small molecule agonists: qHTS cell viability counter screen in human keratinocytes (AID 1919968; active = well fitted curve in the direction sought with a large enough effect in the repeat runs; an effect the other way counts as inactive or inconclusive; also: nearly all actives have a fitted effect of over 55% in size; also: potency is read from the fitted curve at half-maximal effect). In short, it runs like this:
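In human HaCaT keratinocytes stably expressing an ARE-driven luciferase, compound exposure lasted 23 h at 37 C under 5% CO2. Viable cells are quantified with a protease-based fluorogenic reagent (CellTiter-Fluor) read 1 h after addition.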
On the technique in general: qHTS replaces the single test concentration by a dilution series.

Test [2] in a line: Nuclear factor erythroid 2-related factor 2/antioxidant responsive element (Nrf2/ARE) small molecule agonists: luciferase reporter gene qHTS assay in human keratinocytes (AID 1919969). Also: nearly all actives have a fitted effect of over 35% in size. Also: potency is read from the fitted curve at half-maximal effect. Background: A reporter such as luciferase makes a cellular process visible.
Test [3] concerns the target KiSS-1 receptor (Homo sapiens) (UniProt Q969F8). The test can be described thus: Human kisspeptin (KISS1R) small molecule agonists, calcium flux assay in KISS1R-HEK293 cells (AID 1920064; active = well fitted curve in the direction sought with a large enough effect in the repeat runs; an effect the other way counts as inactive or inconclusive). In short, it runs like this:
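Concentration-response testing used 15 concentrations in triplicate on human KISS1R-expressing HEK293 cells. Calcium-dependent fluorescence (Ex/Em 480/540) was followed kinetically for 3 min after compound transfer.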
(Calcium flux is commonly read through the fluorescence of an indicator in the cells.)

Test [4] is described as follows: G protein-coupled receptor (GPCR) small molecule agonists, calcium flux assay: HEK293 wild type cell line counter screen (AID 1920065). In short, it runs like this: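 Fluorescence intensity signals activation. After overnight (18 h) culture and a 1 h calcium dye load at 37 C, compounds are added by pin tool and the plate read at 480/540 nm for 3 min in 1 s steps.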

A short description of test [5]: p53 small molecule agonists, cell-based qHTS assay with human liver microsomes: qHTS cell viability counter screen (AID 1963579). Also: nearly all actives have a fitted effect of over 45% in size. In short, it runs like this: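 Viability of p53RE-bla cells is measured as CellTiter-Glo luminescence following a 16 h, 37 C incubation with compound, liver microsomes from human donors and NADPH.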
Test [6] is described as follows: p53 small molecule agonists, cell-based qHTS assay with rat liver microsomes: qHTS cell viability counter screen (AID 1963580). Also: nearly all actives have a fitted effect of over 45% in size. Also: potency is read from the fitted curve at half-maximal effect. In short, it runs like this: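 Luminescent ATP readout (CellTiter-Glo, 30 min at room temperature) reports viability of p53RE-bla HCT-116 cells after 16 h at 37 C with test compounds under metabolic activation by rat liver microsomes and NADPH at 0.5 mg/mL final each.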

The nature of test [7]: p53 small molecule agonists, cell-based qHTS assay: qHTS cell viability counter screen (AID 1963581). Also: nearly all actives have a fitted effect of over 45% in size. Also: potency is read from the fitted curve at half-maximal effect. A digest of the protocol: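 Luminescence from CellTiter-Glo, reflecting ATP content, serves as the cytotoxicity measure; it is taken after the 2 h reporter substrate step in HCT-116 p53RE-bla cells dosed for 16 h at 37 C.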
Test [8] has as its target 5-hydroxytryptamine receptor 2A (Homo sapiens) (UniProt P28223). Description: 5-hydroxytryptamine receptor 2A (HTR2A) small molecule antagonists, cell-based qHTS assay (AID 1963586). Also: nearly all actives have a fitted effect of over 45% in size. Also: potency is read from the fitted curve at half-maximal effect. A digest of the protocol: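 CHO cells stably expressing human HTR2A were plated for 18 h at 37 C, then loaded with calcium dye for 1 h. Compounds were preincubated 5 min at room temperature before DOI (4 nM solution) was added. Kinetic fluorescence was read for 3 min.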

Test [9] shares this target. The test can be described thus: 5-hydroxytryptamine receptor 2A (HTR2A) small molecule agonists, cell-based qHTS assay (AID 1963587). Also: nearly all actives have a fitted effect of over 30% in size. Also: potency is read from the fitted curve at half-maximal effect. In short, it runs like this:
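HTR2A-CHO cells, plated 18 h at 37 C/5% CO2, dye-loaded 1 h at 37 C; compounds in DMSO added by pin tool (agonist mode). Intracellular calcium flux read as kinetic fluorescence on FDSS over 2 min at 1 s intervals.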

Test [10] addresses Muscarinic acetylcholine receptor M1 (Homo sapiens) (UniProt P11229). Description: Cholinergic receptor muscarinic 1 (CHRM1) small molecule antagonists, cell-based qHTS assay (AID 1963588). Also: nearly all actives have a fitted effect of over 40% in size. A digest of the protocol: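 Compounds were tested at 15 concentrations in three independent runs. Dye-loaded CHRM1-CHO cells were exposed 5 min at room temperature before stimulation by acetylcholine added at 50nM. Intracellular calcium was read kinetically on FDSS for 3 min.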

The target is the same in test [11]. The test can be described thus: Cholinergic receptor muscarinic 1 (CHRM1) small molecule agonists, cell-based qHTS assay (AID 1963589). Also: nearly all actives have a fitted effect of over 35% in size. Also: potency is read from the fitted curve at half-maximal effect. In short, it runs like this: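 Fluorescent calcium dye reports M1 activation in stably transfected CHO cells. Compounds, 15 concentrations, added after 1 h dye loading at 37 C; kinetic reading at 1 sec intervals.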
Test [12] is described as follows: cAMP Responsive Elements (CRE) small molecule agonists, cell-based qHTS assay (AID 1963590). A digest of the protocol: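 Compound exposure lasted 3 h at 37 C/5% CO2 in CRE-bla HEK 293T cells grown in assay medium with 10% dialyzed FBS and 25 mM HEPES. Reporter signal came from LiveBLAzer B/G FRET substrate, 2 h, room temperature.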
Test [13] is described as follows: cAMP Responsive Elements (CRE) small molecule antagonists, cell-based qHTS assay (AID 1963591; active = well fitted inhibition curve with a large enough effect in the signal ratio in the repeat runs, not every such curve was filed as active; the % refers to the signal ratio). In short, it runs like this: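 Stimulation used NKH477 at a final 0.25 uM for 3 h in compound-treated CRE-bla HEK293T cells, seeded 18 h beforehand. Reporter activity was measured with LiveBLAzer B/G FRET substrate after 2 h at room temperature.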
Test [14] addresses Beta-2 adrenergic receptor (Homo sapiens) (UniProt P07550). Description: Adrenergic beta2 receptor (ADRB2) small molecule antagonists, cell-based qHTS assay (AID 1963592). Also: series mostly up to about 92 µM; nearly all actives have a fitted effect of over 50% in size. A digest of the protocol:
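Assay format: CHO-ADRB2 cells, 18-20hr seeding at 37C/5% CO2, then compound plus 1nM isoproterenol agonist mix for 0.5hr RT. Homogeneous time-resolved fluorescence cAMP detection after 1hr, expressed as 665/615 nm ratio.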

Test [15] has as its target D(2) dopamine receptor (Homo sapiens) (UniProt P14416). The test can be described thus: Dopamine D2 receptor (DRD2) small molecule agonists, cell-based qHTS assay (AID 1963594). Also: nearly all actives have a fitted effect of over 35% in size. Also: potency is read from the fitted curve at half-maximal effect. In short, it runs like this:
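HEK293 cells stably expressing DRD2 were cultured 24 h at 37 C, then given Ro20-1724 (0.1 mM final) and compounds for 10 min at room temperature. NKH477 (200nM) was then added for 30 min. cAMP was read by HTRF.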

The target is the same in test [16]. Description: Dopamine D2 receptor (DRD2) small molecule antagonists, cell-based qHTS assay (AID 1963595; active = well fitted inhibition curve with a large enough effect in the signal ratio in the repeat runs, with a control signal flat; the % refers to the signal ratio; also: potency is read from the fitted curve at half-maximal effect). In short, it runs like this: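 DRD2-HEK293; 0.1 mM Ro20-1724; cpd 10 min RT; NKH477 200 nM + quinpirole 12 nM, 30 min RT; HTRF cAMP (cAMP-d2/anti-cAMP cryptate), 665/620 nm ratio after 1 h.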
Test [17] can be described thus: p53 small molecule agonists, cell-based qHTS assay with human liver microsomes (AID 1963577).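 Also: p53 response element beta-lactamase reporter cells with liver microsomes plus NADPH.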 A digest of the protocol:
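HLM-supplemented p53RE-bla reporter assay: 16 h compound exposure at 37 C, microsomes and NADPH each 0.5 mg/mL final, read by fluorescence intensity.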

A short description of test [18]: p53 small molecule agonists, cell-based qHTS assay with rat liver microsomes (AID 1963578). A digest of the protocol: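 Quantitative HTS of the Tox21 10K library: p53RE-bla cells, rat liver microsomes plus NADPH at 0.5 mg/mL final each, 16 h at 37 C, beta-lactamase fluorescence detection.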
Test [19] is described as follows: p53 small molecule agonists, cell-based qHTS assay (AID 1963582; active = well fitted activation curve with a large enough effect in the signal ratio in the repeat runs, not every such curve was filed as active; the % refers to the signal ratio). A digest of the protocol:
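After plating, p53RE-bla cells sat 5 h in the incubator; compounds or DMSO vehicle were pinned in; a 16 h incubation at 37 C followed; FRET substrate was added and, 2 h later at RT, fluorescence was measured.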

The target in test [20] is Beta-2 adrenergic receptor (Homo sapiens) (UniProt P07550). The test can be described thus: Adrenergic beta2 receptor (ADRB2) small molecule agonists, cell-based qHTS assay (AID 1963593).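 Also: CHO cells stably overexpressing human ADRB2.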 In short, it runs like this:
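CHO cells stably over-expressing ADRB2 were plated overnight at 37C, then dosed with compounds plus a stimulation mix containing 100uM IBMX and 25uM Ro-20-1724 for 0.5hr at room temperature. cAMP was measured by HTRF competition, 1hr.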
% is scaled to controls: 0 for no effect and ±100 for the full control effect.

Chain of D(2) dopamine receptor (Homo sapiens) (P14416 whole entry, looked up): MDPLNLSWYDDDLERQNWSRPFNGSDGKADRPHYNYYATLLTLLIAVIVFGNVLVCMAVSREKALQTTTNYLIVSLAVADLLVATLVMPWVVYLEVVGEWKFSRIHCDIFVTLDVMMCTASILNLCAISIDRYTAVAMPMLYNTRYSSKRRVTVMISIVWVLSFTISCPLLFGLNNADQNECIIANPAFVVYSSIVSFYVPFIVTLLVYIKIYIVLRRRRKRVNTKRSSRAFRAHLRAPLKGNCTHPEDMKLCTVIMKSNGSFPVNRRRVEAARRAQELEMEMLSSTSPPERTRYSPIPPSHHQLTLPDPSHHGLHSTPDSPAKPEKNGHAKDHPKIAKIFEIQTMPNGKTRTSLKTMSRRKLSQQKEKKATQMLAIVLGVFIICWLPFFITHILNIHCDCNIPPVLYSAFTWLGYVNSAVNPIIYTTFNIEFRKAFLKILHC
Chain of Muscarinic acetylcholine receptor M1 (Homo sapiens) (P11229 whole entry, looked up): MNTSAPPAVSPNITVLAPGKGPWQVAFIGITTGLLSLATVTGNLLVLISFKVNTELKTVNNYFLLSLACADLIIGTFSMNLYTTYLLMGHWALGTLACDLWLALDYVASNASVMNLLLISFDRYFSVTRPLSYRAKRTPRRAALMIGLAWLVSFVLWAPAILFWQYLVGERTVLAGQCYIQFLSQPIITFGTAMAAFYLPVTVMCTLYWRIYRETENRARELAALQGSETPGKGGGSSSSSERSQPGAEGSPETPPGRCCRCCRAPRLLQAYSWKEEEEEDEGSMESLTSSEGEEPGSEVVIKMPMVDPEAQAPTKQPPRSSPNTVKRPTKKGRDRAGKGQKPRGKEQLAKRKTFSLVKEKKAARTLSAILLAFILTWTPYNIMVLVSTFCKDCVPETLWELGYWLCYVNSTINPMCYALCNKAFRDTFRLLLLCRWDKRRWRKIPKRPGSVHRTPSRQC
Chain of Beta-2 adrenergic receptor (Homo sapiens) (P07550 whole entry, looked up): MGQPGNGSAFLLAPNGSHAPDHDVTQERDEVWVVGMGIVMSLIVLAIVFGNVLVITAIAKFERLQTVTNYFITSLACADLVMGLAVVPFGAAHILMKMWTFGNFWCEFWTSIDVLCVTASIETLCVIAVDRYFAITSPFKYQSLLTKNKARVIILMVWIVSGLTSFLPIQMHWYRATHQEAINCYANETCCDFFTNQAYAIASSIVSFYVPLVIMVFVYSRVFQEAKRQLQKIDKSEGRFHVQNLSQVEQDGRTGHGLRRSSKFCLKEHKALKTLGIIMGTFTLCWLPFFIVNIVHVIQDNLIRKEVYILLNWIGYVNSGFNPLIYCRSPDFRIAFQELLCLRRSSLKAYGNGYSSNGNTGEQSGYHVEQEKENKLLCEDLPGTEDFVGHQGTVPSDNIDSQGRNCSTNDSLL
Chain of 5-hydroxytryptamine receptor 2A (Homo sapiens) (P28223 whole entry, looked up): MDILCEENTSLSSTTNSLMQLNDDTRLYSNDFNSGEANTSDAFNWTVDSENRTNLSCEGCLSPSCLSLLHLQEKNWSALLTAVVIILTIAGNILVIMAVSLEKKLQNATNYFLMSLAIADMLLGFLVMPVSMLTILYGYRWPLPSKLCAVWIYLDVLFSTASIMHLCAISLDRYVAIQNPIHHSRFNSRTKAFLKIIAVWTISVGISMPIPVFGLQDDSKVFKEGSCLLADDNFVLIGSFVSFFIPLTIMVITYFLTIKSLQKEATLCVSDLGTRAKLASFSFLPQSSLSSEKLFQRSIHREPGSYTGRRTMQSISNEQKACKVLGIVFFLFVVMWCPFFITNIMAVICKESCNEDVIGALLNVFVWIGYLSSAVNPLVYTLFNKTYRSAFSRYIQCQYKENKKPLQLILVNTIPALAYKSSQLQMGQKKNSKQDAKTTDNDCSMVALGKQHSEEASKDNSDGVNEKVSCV
Chain of KiSS-1 receptor (Homo sapiens) (Q969F8 whole entry, looked up): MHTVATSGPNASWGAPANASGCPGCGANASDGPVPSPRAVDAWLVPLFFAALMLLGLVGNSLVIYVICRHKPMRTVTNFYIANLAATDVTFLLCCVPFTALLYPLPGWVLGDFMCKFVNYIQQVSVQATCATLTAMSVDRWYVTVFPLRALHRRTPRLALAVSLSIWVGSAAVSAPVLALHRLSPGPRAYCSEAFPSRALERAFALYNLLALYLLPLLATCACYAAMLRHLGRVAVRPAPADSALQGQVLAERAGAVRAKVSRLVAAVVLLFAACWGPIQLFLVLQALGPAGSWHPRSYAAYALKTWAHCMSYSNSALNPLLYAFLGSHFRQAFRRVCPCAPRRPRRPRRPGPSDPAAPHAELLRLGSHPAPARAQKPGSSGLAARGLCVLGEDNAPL

As for `O=[N+]([O-])c1ccc(Cl)c(Cl)c1`, the Potency result in test [1], in test [2], in test [3], in test [4], in test [5] and in test [6] was “inactive” in each case. In addition, the Potency entry in test [7], in test [8], in test [9], in test [10], in test [11] and in test [12] was “inactive” throughout. Further, the Potency entry in test [13], in [14], in test [15] and in test [16] was “inactive” throughout.

For `O=C1C2CC=CCC2C(=O)N1SC(Cl)(Cl)Cl` (stereo not drawn), the Potency entry in [1] was “inactive and 26.9 µM (active)”; in [2], 54.3 µM (active) and 7.57 µM (active); in test [9], 24.1 µM (active); in [11] it was “inactive and 38.3 µM (active)”; in test [16], “inactive and 23.9 µM (active)”. Moreover, the Potency entry in test [4], in test [17], in test [18], in test [5], in test [6] and in [7] was “inactive” each time. Further, the Potency result in [19], in test [8], in test [10], in [13], in test [14] and in test [20] was “inactive” throughout. Moreover, the Potency result in [15] was “inactive”.

In the case of `O=C(Cl)OCc1ccccc1`, the Potency result in [1], in test [2], in [3], in [4], in test [18] and in [5] was “inactive” each time. Further, the Potency result in [6], in [7], in test [19], in [8], in test [9] and in test [10] was “inactive” in each case. The Potency entry in test [11], in test [12], in test [13], in test [14], in test [20] and in [15] was “inactive” in each case. The Potency entry in [16] was “inactive”.

With `Brc1c(Br)c(Br)c(Oc2c(Br)c(Br)c(Br)c(Br)c2Br)c(Br)c1Br`, the activity change, negative = cytotoxicity was -0.108% [at 19 µM] (inactive) in test [1], 4.17% [at 13.5 µM] (inactive) in test [6] and 13.8% [at 13.5 µM] (inactive) in test [7]. Moreover, the activity, positive = activation in [2] was -3.66% [at 19 µM] (inactive). Further, the activation was -2.44% [at 15.8 µM] (inactive) in [3]; 1.15% [at 11.8 µM] (inactive) in test [4]; -0.0858% [at 13.5 µM] (inactive) in [17]; 0.633% [at 13.6 µM] (inactive) in test [18]; 0.0757% [at 13.5 µM] (inactive) in [19]; 1.53% [at 15.9 µM] (inactive) in [9]. In addition, the activation in test [11] was -0.663% [at 15.8 µM] (inactive); in [12], 0.588% [at 19 µM] (inactive); in test [20], -14.9% [at 19 µM] (inactive). The figures for the activity, negative = inhibition in test [8] and in [10] were 9.26% [at 12.7 µM] (inactive) and -22.2% [at 12.6 µM] (inactive), respectively. The activity change, negative = inhibition was -8.08% [at 18.9 µM] (inactive) in test [13], 1.07% [at 19 µM] (inactive) in test [14] and 0.371% [at 18.9 µM] (inactive) in test [16].

Take `N#CCCO`: the Potency entry in test [1], in test [2], in test [3], in test [18], in test [5] and in [6] was “inactive” throughout. Besides, the Potency result in test [7], in test [19], in test [8], in test [9], in [10] and in [11] was “inactive” each time. Besides, the Potency entry in test [12], in test [13], in [14], in test [15] and in test [16] was “inactive” each time.

In the case of `CCCCCCCCCC(CC)c1ccc(S(=O)(=O)O)cc1` (stereo not drawn), the Potency entry is “inactive and 26.6 µM (active)” in test [1]; “inactive and 21.7 µM (active)” in test [2]; “inactive and 40.8 µM (active)” in test [6]; “inactive and 48.5 µM (active)” in test [7]; “inactive and 37.5 µM (active)” in test [8]; “inactive and 54.5 µM (active)” in [15]. Also, the Potency entry in test [3], in test [4], in test [5], in test [10], in [11] and in [13] was “inactive” throughout. For the same molecule, the Potency result in [14], in test [20] and in test [16] was “inactive” throughout.

Consider `CC1(C)C(C=C(Cl)Cl)C1C(=O)OC(C#N)c1ccc(F)c(Oc2ccccc2)c1` (stereo not drawn), for which the Potency entry in test [1], in test [2], in test [3], in [17], in test [18] and in test [5] was “inactive” in each case. The Potency result in test [6], in test [7], in [19], in test [8], in test [9] and in test [10] was “inactive” in each case. In addition, the Potency result in test [11], in [12], in test [13], in [14] and in test [15] was “inactive” throughout.

Turning to `C=CCSSCC=C`, the Potency entry in test [1], in test [2], in test [4], in test [17], in test [18] and in test [5] was “inactive” each time. Further, the Potency entry in test [6], in [7], in test [19], in [8], in test [9] and in test [10] was “inactive” each time. For the same molecule, the Potency result in [11], in [13], in test [14], in test [20], in test [15] and in [16] was “inactive” in each case.
